From PubChem BioAssay (Tox21) come the findings set out here.

Several values for one entry are separate records, joined by “and”; a condition that tells them apart may be missing. Identical values can stand only once. Results filed as inconclusive are left out. A call without a number means that no potency is given here. Where a structure was tested more than once in an assay, its records may differ in their call. Activity calls are given as the source filed them. Calls come from the whole dose curve; as a rule, active = well fitted activation curve with a large enough effect in the repeat runs; inconclusive = weak or mixed curves; inactive = flat fitted curve, though single readings scatter.
Potency is the fitted concentration of half-maximal effect.

A short description of this assay: A CellTox Green Cytotoxicity Assay to monitor cytotoxicity in HepG2 cells - 40 hour (AID 1224879). Note: nearly all actives have a fitted effect of over 40% in size. The following applies: CellTox Green fluorescence; series mostly up to 76.8 µM. A digest of the protocol: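 Using 1536-well format, dye-containing HepG2 suspension was seeded, allowed 5 h at 37 C/5% CO2, dosed by pintool with compounds, positive and negative controls, and imaged for fluorescence across 40 h.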
On to `Nc1ccccc1O`, for which the Potency result is “inactive”.
As for `Cc1oc(-c2ccccc2)nc1CCC(=O)c1ccc(CC2SC(=O)NC2=O)cc1` (stereo unspecified), the entry is “inactive”.
The value for `O=C(O)c1c(Cl)cccc1Cl` was “inactive”; that for `CCC1OCC(COc2ccc(Oc3ccccc3)cc2)O1` (stereo unspecified) was “inactive”; that for `CCN(Cc1cccnc1)C(=O)c1cccc(Cl)c1[C@]1(C)C(=O)N(Cc2ccc(OC)cc2OC)c2ccc(Cl)cc21` was “inactive”.
The value for `Cn1cc(C(=O)[C@@H]2CCc3nc[nH]c3C2)c2ccccc21` was “inactive”; that for `C[C@H]1[C@H]2CC[C@H]3[C@@H]4CC=C5C[C@@H](N(C)C)CC[C@]5(C)[C@H]4CC[C@]23CN1C` was “inactive”; that for `Cc1ccc(O)c2ncccc12` was 7.56 µM (active).
Regarding `COCCCC/C(=N\OCCN)c1ccc(C(F)(F)F)cc1`, the Potency is 26.8 µM (active).
As for `CCCCCCCCCCCCCCCCCC[N+](C)(C)Cc1ccccc1`, the Potency was 19.7 µM (active).
As for `CCN(C(=O)c1cc(C)cc(OC[C@H](C)Nc2ccncc2)c1)C(C)C`, the entry is “inactive”; as for `O=[N+]([O-])c1cc([N+](=O)[O-])c2ccc(S(=O)(=O)O)cc2c1O`, “inactive”.
As for `Cc1cccc(CN2CCN(C(c3ccccc3)c3ccc(Cl)cc3)CC2)c1` (stereo unspecified), the entry is “inactive”.
Consider `CCCCN1C(=O)[C@@H]([C@H](O)C2CCCCC2)NC(=O)C12CCN(Cc1ccc(Oc3ccc(C(=O)O)cc3)cc1)CC2`, for which the Potency entry is “inactive”.
For `Cc1onc(-c2ccccc2Cl)c1C(=O)N[C@@H]1C(=O)N2[C@@H]1SC(C)(C)[C@@H]2C(=O)O`, the Potency entry is “inactive”.
The value for `O=C1CCCCCN1SSN1CCCCCC1=O` was 54.9 µM (active); that for `Cc1[nH]nc2c1N=C(c1ccccc1Cl)c1cc([N+](=O)[O-])ccc1N2` was “inactive”.
As for `c1cc(C(c2ccc(OCC3CO3)cc2)c2ccc(OCC3CO3)cc2)ccc1OCC1CO1` (stereo unspecified), the entry is “inactive”.
The value for `CCCCCCCCOC(=O)c1ccc(O)cc1` was “inactive and 49 µM (active)”.
Consider `CO[Si](CCCNc1ccccc1)(OC)OC`, for which the Potency result was “inactive”.
The value for `CCCCCCCCS(=O)C(C)Cc1ccc2c(c1)OCO2` (stereo unspecified) was “inactive”.
On to `CCOC(=O)/C=C(C)/C=C/C=C(C)/C=C/c1c(C)cc(OC)c(C)c1C`, for which the Potency entry is “inactive”.
In the case of `CC[C@H](c1ccc(O)cc1)[C@@H](CC)c1ccc(O)cc1`, the Potency is 49 µM (active).
The value for `CN1CCN(CCC(=O)N2c3ccccc3Sc3ccc(C(F)(F)F)cc32)CC1` was 21.3 µM (active); that for `Cc1cc(O)c(C(C)(C)C)cc1C(C)(C)C` was 24.5 µM (active).
Take `CCCCC(CC)CN=C(N)NC(N)=NCCCCCCN=C(N)NC(N)=NCC(CC)CCCC` (stereo unspecified): the Potency was 8.49 µM (active).
On to `O=C(N/N=C/c1ccccc1O)c1ccncc1`, for which the Potency result was “inactive”.
As to `CCN(C(=O)N(CC)c1ccccc1)c1ccccc1`, the Potency result is “inactive”.
The value for `Fc1ccc([C@@H]2CCNC[C@H]2COc2ccc3c(c2)OCO3)cc1` was 26.8 µM (active); that for `CC[C@@]1(O)C(=O)OCc2c1cc1n(c2=O)Cc2cc3c(CN(C)C)c(O)ccc3nc2-1` was 7.56 µM (active); that for `O=C1c2ccccc2Cc2ccccc21` was “inactive”.
